# Results published in PubChem BioAssay AID1851 (National Center for Advancing Translational Sciences (NCATS), 2009).
# The whole screen tested about 16,000 compounds, of which about 2,600 (16%) were called active. Not shown: some 20% with an inconclusive outcome. A selection follows. Unmarked numbers belong to inactive results. Calls come from the whole dose curve; as a rule, active = well fitted curve in the direction sought with a large enough effect; inconclusive = small, poorly fitted or top-dose-only effect, or effect the other way; inactive = no such curve, though single readings can be large or run the other way.
# Target: Cytochrome P450 2D6 (Homo sapiens) (UniProt P10635)
# Sequence (P10635 whole entry, looked up): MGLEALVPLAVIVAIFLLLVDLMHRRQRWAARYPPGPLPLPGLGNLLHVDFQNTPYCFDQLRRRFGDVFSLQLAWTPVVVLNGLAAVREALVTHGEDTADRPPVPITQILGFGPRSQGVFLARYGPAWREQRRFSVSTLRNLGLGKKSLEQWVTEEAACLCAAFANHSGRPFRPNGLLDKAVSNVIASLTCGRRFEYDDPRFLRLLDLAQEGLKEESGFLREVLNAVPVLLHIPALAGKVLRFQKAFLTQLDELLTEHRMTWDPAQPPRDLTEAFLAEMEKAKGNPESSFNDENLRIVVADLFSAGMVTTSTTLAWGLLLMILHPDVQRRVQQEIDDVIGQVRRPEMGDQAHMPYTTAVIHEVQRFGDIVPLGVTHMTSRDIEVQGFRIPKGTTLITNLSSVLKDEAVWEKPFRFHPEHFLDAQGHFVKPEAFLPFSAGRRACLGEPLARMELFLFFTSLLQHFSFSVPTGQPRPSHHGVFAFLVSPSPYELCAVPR
# Assay: Cytochrome panel assay with activity outcomes
# Conditions: recombinant CYP, pro-luciferin dealkylation, luminescence, p450-cyp2d6; series mostly up to 57.1 µM; activity, negative = inhibition: at the top concentration
# % is set by controls: 0 for no effect and ±100 for the full control effect.
Compound,"activity, negative = inhibition",AC50
N#CCCn1c(=O)c(-c2cccc(C#N)c2)nc2cnc(Oc3cccc(Cl)c3)nc21,-19.3%,–
CC(C)COP(=O)(c1ccc(N(C)C)cc1)C(O)c1ccccc1F (centres undefined),3.33%,–
COc1ccc(N(C(=O)Cn2nnc3ccccc32)C2(C(=O)NC3CCCC3)CCCCC2)cc1,–,11.2 µM (active)
CCOC(=O)c1cc(CC)sc1NC(=O)c1cc(OCC)c(OCC)c(OCC)c1,-1.3%,–
Cc1ccccc1OCCCN1CCCC1,–,14.1 µM (active)
Nc1[nH]c(=O)nc2c1ncn2[C@H]1O[C@@H](CO)[C@@H](O)[C@@H]1O,7.59% [at 11.4 µM],–
C=CCn1c(NCc2ccccc2)nc2ccccc21,–,0.398 µM (active)
c1cncc(CNc2ncncc2-c2ccc3c(c2)OCO3)c1,–,15.8 µM (active)
CCCc1nnc(SCC(=O)N2C(C)CCCC2C)n1CCCOC (centres undefined),0.151%,–
CC(CC(=O)O)CC(=O)Nc1ccc(S(N)(=O)=O)cc1 (centres undefined),5.56%,–
Cc1ccccc1/C=N\NC(=O)c1csnn1,-10.8%,–
Cc1ccc(NC(=S)c2nc3ccccc3s2)cc1,-15.2%,–
COc1ccc(C(=O)Nc2ccc(Cl)cn2)cc1Cl,–,3.55 µM (active)
Cc1ccc(Oc2nnc(-c3ccccc3)cc2C#N)cc1,7.73%,–
Cc1cccc[n+]1CC(=O)Nc1ccc([N+](=O)[O-])cc1Cl,-9.2%,–
COc1ccc(-n2c(=O)cnc3cnc(OC)nc32)cc1,1.51%,–
CCSc1nnc(NC(=O)COc2ccc3ccccc3c2)s1,-5.34%,–
O=c1oc2c(Cl)cc(Cl)cc2cc1-c1nnc(Nc2ccccc2F)s1,5.36%,–
O=C1C=C(NCCN2CCOCC2)CC(c2ccccc2)C1 (centres undefined),-11.2%,–
O=c1c(-c2ccccc2)nc2cncnc2n1-c1ccccc1,-2.82%,–
Cc1cc(C)c(C#N)c(SCc2cc3c(cc2Cl)OCO3)n1,–,8.91 µM (active)
Clc1ccc2c(c1)C=Nc1c(NCc3ccccc3)ncnc1O2,-0.537%,–
COc1ccc(OC)c2[nH]c(=O)c(CCNC(=O)COc3ccccc3)cc12,-8.87%,–
CCCc1cc(=O)oc2c(CN3CCOCC3)c(O)ccc12,–,2.24 µM (active)
COc1ccc(CN2C(=O)CN(C3CCCCCC3)C(=O)C2c2ccc(OC)c(OC)c2)cc1 (centres undefined),-15.6%,–
CCCCC(=O)Nc1ccc(C(=O)NNC(=O)CCc2ccccc2)cc1,8.04%,–

Compound,"activity, negative = inhibition",AC50
Cc1ccc(C(=O)N2CCN(c3ccc(C(F)(F)F)cn3)CC2)cc1,-23.2%,–
CCCCCn1c(CN2CCCCC2C)nc2c1c(=O)n(C)c(=O)n2C (centres undefined),–,14.1 µM (active)
Cc1cccc(C)c1NC(=O)CS(=O)CC(=O)NCCCc1ccccc1 (centres undefined),-1.79%,–
CCOC(=O)c1sc(=S)n(-c2cccc(C(F)(F)F)c2)c1SC,11.7%,–
O=C(N/N=C/c1ccccn1)c1ccco1,-15.4%,–
COC(=O)c1ccccc1NC(=O)CSc1nnc(C(CO)NC(=O)c2ccccc2Cl)n1C (centres undefined),-3.42%,–
COc1cc(CNn2nnnc2N)ccc1OCc1c(Cl)cccc1Cl,0.965%,–
CC(C)[C@H](Sc1nc(N)nc2nc[nH]c12)C(=O)O,2.46% [at 11.4 µM],–
CN(C)Cc1ccccc1-c1nc(N(C)Cc2ccco2)c2ccccc2n1,–,0.794 µM (active)
O=C(CN1C(=O)NC2(CCCC2)C1=O)NCCC1=CCCCC1,5.39%,–
COc1ccc(Br)cc1/C=C/C(=O)Nc1c(C)cccc1C,-29.7%,–
CCC(C)Nc1c([N+](=O)[O-])cc(C)cc1[N+](=O)[O-] (centres undefined),-14.5%,–
Cc1cccc(NC(=O)c2ccc([N+](=O)[O-])o2)n1,-26.8%,–
CCc1ccc(OCC(=O)NC(=S)Nc2ccc(C)cc2C)c(Br)c1,3.53%,–
CCOC(=O)C1CCCN(C(=O)CCn2nc(-c3ccccc3)ccc2=O)C1 (centres undefined),-20.7%,–
Cc1cc(C(=O)CC#N)c(C)n1CC(F)(F)F,8.26%,–
Cc1c(NC(=O)/C=C/c2cn(-c3ccccc3)nc2-c2ccc(F)cc2)c(=O)n(-c2ccccc2)n1C,-0.729%,–
Cc1ccc(/C=C/C(=O)NC(=S)Nc2ccccc2C(=O)NC2CCCCC2)cc1,-17.6%,–
CN(C)Cc1ccccc1-c1nc(NC2CC2)c2ccccc2n1,–,3.98 µM (active)
CCOC(=O)N/N=C1/C[C@@H](O)[C@@H](O)[C@@H]2[C@@H]3C(=O)N(Cc4ccccc4)C(=O)[C@H]3CC[C@H]12,9.96% [at 11.4 µM],–
C[C@@H]1/C=C\CC(=O)OC[C@H](C)C(=O)N2CCC[C@@H]2C(=O)OC1,7.63% [at 11.4 µM],–
Cc1ccc(C(=O)NC(=S)NCC2CCCO2)cc1 (centres undefined),6.78%,–
Cc1ccc2nc(SCC(=O)c3ccc4c(c3)OCO4)[nH]c2c1,–,4.47 µM (active)
COc1ccc2[nH]cc(C=O)c2c1,-3.89%,–
CSc1nsc(SCc2ccc(Cl)cc2)n1,1.58%,–
Nc1[nH]c(=S)[nH]c(=O)c1N=Nc1c(Br)cc(S(N)(=O)=O)cc1Br,7.23% [at 11.4 µM],–

Compound,"activity, negative = inhibition",AC50
CNc1csc(C)c(C)c1=O,5.1%,–
O=C(c1ccco1)N1CCC[C@@]2(CCN(C(c3ccccc3)c3ccccc3)C2)C1,–,3.16 µM (active)
O=C1C(Cc2ccccc2)C(c2ccccc2)N1c1ccccc1 (centres undefined),-24.3%,–
O=C(Cc1ccccc1)NCCSCc1ccc(Cl)cc1,–,3.16 µM (active)
Cc1ccc(CSc2nnc(C(F)(F)F)n2Cc2ccc(F)cc2)cc1,-29.3%,–
C[C@]1(C2CCCC2)Cc2cc(OCC(=O)O)c(Cl)c(Cl)c2C1=O,6.24%,–
COC(=O)[C@@]1(Cc2ccccc2)[C@H]2c3cc(C(=O)N(C)C)n(Cc4c(CO)[nH]cc(C)c4=O)c3C[C@H]2CN1C(=O)c1ccccc1,–,12.6 µM (active)
CN(Cc1ccco1)c1ncncc1-c1ccc2c(c1)OCO2,–,1.26 µM (active)
N#C/C(=C\NC(=S)c1ccncc1)c1nc2ccccc2s1,-9.99% [at 11.4 µM],–
CCn1c2ccccc2c2cc(N=C3SC(CC(=O)Nc4ccccc4OC)C(=O)N3C)ccc21 (centres undefined),-2.34%,–
COc1cccc(-c2[nH]nc3c2C(c2ccc(C)o2)C(C#N)=C(N)O3)c1 (centres undefined),-18.8%,–
COc1cc(/C=N/NC(N)=O)c(Br)cc1OCC(=O)Nc1ccccc1C,-16.2%,–
N[C@@H](CSS(=O)(=O)O)C(=O)O,-1.36%,–
CS(=O)(=O)N1CCN(c2ccc([N+](=O)[O-])c(NCc3ccccc3)c2)CC1,-25.9%,–
COc1cccc(Cn2c(=O)c(-c3ccccc3)nc3cnc(N4CCN(C)CC4)nc32)c1,8.89%,–
Cc1cc(C)c2c(=O)[nH]c(SCC(=O)N(C)C)nc2n1,4.04%,–
Cc1ccc(-n2c3c(c(=O)[nH]c2=O)C(C(F)(F)F)(C(F)(F)F)NC(=O)N3)cc1,-1.45%,–
O=c1c(-c2ccc(F)cc2)nc2cnc(N3CCOCC3)nc2n1Cc1cccs1,-3.77%,–
Cc1ccc(C(=O)C(OC(=O)COc2ccccc2C)c2ccccc2)cc1 (centres undefined),-11.8%,–
CC(C)C(NC(=O)C12CC3CC(CC(C3)C1)C2)C(=O)NC1=NCCS1 (centres undefined),-10.7%,–
CN(C)c1ncc2nc(-c3cc(F)cc(F)c3)c(=O)n(C[C@H]3CCCO3)c2n1,-0.128%,–
O=C(O)c1cc(=O)c2c(OCC(O)COc3cccc4oc(C(=O)O)cc(=O)c34)cccc2o1,-4.6% [at 25.6 µM],–
Oc1[nH]c2ccccc2c1N=Nc1ccc(C(F)(F)F)cn1,-2.34%,–
O=C(CSc1cccc2cccnc12)OCC(=O)c1ccccc1,-14%,–
CC(=NC1CCCCC1)c1ccccc1O,-7.44% [at 11.4 µM],–
C#C[C@]1(O)CC[C@H]2[C@H]3CCC4=Cc5oncc5C[C@]4(C)[C@@H]3CC[C@]21C,-6.07%,–

Compound,"activity, negative = inhibition",AC50
COc1cccc(Sc2cc(N3CCOCC3)nc(-c3ccccc3)n2)c1,-3.46%,–
CCN(CC)c1ccc(/C=C/c2nc3ccccc3s2)cc1,–,28.2 µM (active)
O=C(COc1ccc(Br)cc1)Nc1ccc([N+](=O)[O-])cn1,-1.99%,–
CCCc1nnc(NC(=O)CN2C(=O)C3C4C=CC(C4)C3C2=O)s1 (centres undefined),13.7%,–
Cc1nc(SCC(=O)c2cc3ccccc3oc2=O)c(C#N)c(C)c1C(=O)Nc1ccccc1,13.9%,–
O=c1nc(N2CCCCCC2)nc(N2CCCCCC2)[nH]1,-8.94%,–
COCCn1c(=O)c(-c2ccc(OC)cc2)nc2cnc(N3CCOCC3)nc21,8.27%,–
CC(=O)NNc1cccc(Cl)n1,-5.21%,–
COc1cccc(Cn2c(=O)c(-c3cn(C)c4ccccc34)nc3cnc(N4CCOCC4)nc32)c1,-6.4%,–
O=C(COC(=O)c1cccc(S(=O)(=O)N2CCOCC2)c1)Nc1nc(-c2ccccc2Cl)cs1,-27.2%,–
CCCCN(C)C(=O)c1coc(=O)c2ccccc12,23.8%,–
Cc1cc(/C=C(/C#N)C(=O)Nc2ccccc2)c(C)n1-c1cccnc1,3.42%,–
O=C(Nc1ccc(F)cc1F)c1cccn1-c1ncc(C(F)(F)F)cc1Cl,17.2%,–
CNc1ncnc2ccc(-c3ccccc3CN(C)C)cc12,–,10 µM (active)
CCOc1ccc(C(=O)Nc2ccccc2N2CCCC2)cc1,–,3.16 µM (active)
C/C(C[n+]1ccccc1)=N\N=C(N)N,6.81% [at 11.4 µM],–
C[C@@H](CN1CCC(Cc2ccccc2)CC1)[C@@H](O)c1ccc(O)cc1,-20.7%,–
COc1ccc(C)cc1NC(=O)CSc1nnc(-c2ccc(OC)c(OC)c2)n1N,-12.9%,–
Nc1c2c(nc3ccccc13)CCC[C@H]2O,-6.84%,–
O=C(NCCCn1ccnc1)Nc1ccc(Cl)cc1,–,1.58 µM (active)
CC(C)(C)N1C(=O)[C@H]2[C@H]3[C@H](O)[C@H](O)C/C(=N/NC(=O)OCc4ccccc4)[C@H]3CC[C@@H]2C1=O,6.89% [at 11.4 µM],–
COc1ccc(-n2nc3cc(C)c(NC(=S)NC(=O)c4ccccc4C)cc3n2)cc1,6.83%,–
CC(=O)OC[C@H]1O[C@@H](O/N=C(\C)CCN2CCCc3nc(C)c(C)cc32)[C@H](OC(C)=O)[C@@H](OC(C)=O)[C@H]1OC(C)=O,–,3.16 µM (active)
Cc1cccc(C(=O)c2ccccc2C(=O)O)c1O,13.6%,–
O=C(O)/C=C\C(=O)Nc1ccccn1,7.8% [at 11.4 µM],–
CCOc1[nH]n(-c2ccc(Cl)cc2)c(=O)c1C=Nc1ccc(Cl)cc1,1.47%,–
